Measured values published in PubChem BioAssay AID1851 (National Center for Advancing Translational Sciences (NCATS), 2009).
Where “and” joins values, the source holds several entries; their conditions need not be identical. Equal entries are not always repeated. In all, about 16,000 compounds went through this assay and about 4,000 (25%) were called active. Roughly 26% stayed inconclusive and do not appear here. The call rests on the fitted dose curve; in most records, active means well fitted curve in the direction sought with a large enough effect; inconclusive means small, poorly fitted or top-dose-only effect, or effect the other way; inactive means no such curve, though single readings can be large or run the other way. These entries were drawn from the full list. Where a structure was tested more than once in an assay, its records may differ in their call. Square brackets hold non-standard residues; d marks the D form. Peptide text beside a SMILES is read from it. * marks the point of attachment. ξ: configuration not given here. Cbz = O=C(OCc1ccccc1)*; PhAc = O=C(Cc1ccccc1)*; OBn = c1ccc(CO*)cc1; ξP = O=C(O)C1CCCN1

biological target: Cytochrome P450 2C9 (Homo sapiens) (UniProt P11712); assay: Cytochrome panel assay with activity outcomes; conditions: recombinant CYP, pro-luciferin dealkylation, luminescence, p450-cyp2c9; series mostly up to 57.1 µM; activity, negative = inhibition: at the top concentration
Sequence (P11712 whole entry, looked up): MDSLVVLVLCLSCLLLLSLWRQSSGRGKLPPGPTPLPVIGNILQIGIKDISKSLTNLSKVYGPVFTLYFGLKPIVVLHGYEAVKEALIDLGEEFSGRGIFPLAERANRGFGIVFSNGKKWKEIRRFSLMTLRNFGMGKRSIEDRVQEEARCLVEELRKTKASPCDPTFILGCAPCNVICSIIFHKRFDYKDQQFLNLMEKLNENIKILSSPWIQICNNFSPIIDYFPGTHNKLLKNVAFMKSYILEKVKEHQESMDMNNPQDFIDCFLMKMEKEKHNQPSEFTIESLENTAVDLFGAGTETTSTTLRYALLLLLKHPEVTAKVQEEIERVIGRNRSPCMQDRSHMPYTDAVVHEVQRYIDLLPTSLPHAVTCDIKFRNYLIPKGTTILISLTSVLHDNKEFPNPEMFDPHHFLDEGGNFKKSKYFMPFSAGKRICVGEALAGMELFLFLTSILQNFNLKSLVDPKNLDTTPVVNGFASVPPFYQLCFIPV
On the % scale 0 is the no-effect control and ±100 the full control effect.

activity, negative = inhibition, inactive:
C#CCCCO/N=C1/C[C@@H](O)[C@@H](O)[C@@H]2[C@@H]3C(=O)N(CCC(=O)OCC)C(=O)[C@H]3CC[C@@H]12 2.98% [at 11.4 µM], CC1(C)C(=O)C(c2ccccc2)=C2CN3C(=O)N(CCc4ccccc4)C(=O)C3(Cc3ccc(C(F)(F)F)cc3)C=C21 (stereo unspecified) -3.37%, Cc1cc(S(=O)(=O)NCCCN2CCOCC2)ccc1F -0.482%, O=C(O)c1nnsc1-c1csnn1 -13.9% [at 11.4 µM], CO[C@@H]1COC(=O)C/C=C\[C@@H](C)[C@H](OC)COC(=O)[C@H](COCc2ccccc2)NC(=O)C/C=C\[C@H]1C 3.17% [at 11.4 µM], Nc1ccc(CCNc2ncnc3c2ncn3[C@@H]2O[C@@H](CO)[C@H](O)[C@@H]2O)cc1 -10.3%, C/C(=N/O)c1ccc2cc(Br)c3ccccc3c2c1 -8.36% [at 11.4 µM], CO[C@@H]1COC(=O)[C@H](COCc2ccccc2)NC(=O)C/C=C\[C@@H](C)[C@H](OC)COC(=O)[C@@H](C)NC(=O)C/C=C\[C@H]1C -22.8% [at 11.4 µM], CO[C@]1(NC(=O)Cc2cccs2)C(=O)N2C(C(=O)O)=C(COC(N)=O)CS[C@H]21 1.75% [at 25.6 µM], COc1ccc(-n2c(=O)c(C)nc3cnc(N4CCNCC4)nc32)cc1 9.08%, O=C(O)CSCNC(=O)CC12CC3CC(CC(C3)C1)C2 -24.2%, CCC(C)(C)N=C(NC#N)Nc1cccnc1 20.6%, N=C1SCC(=O)N1c1nc(-c2ccccc2)cs1 -16.5%, O=C(O)CC[P+](c1ccccc1)(c1ccccc1)c1ccccc1 8.46% [at 11.4 µM], CC(=O)c1[nH]c(C)c(C(C)=O)c1C -32.9%, CCc1cc(Cl)c(OC)c(C(=O)NC[C@@H]2CCCN2CC)c1O 0.663% [at 25.6 µM], Cc1cccn2c(=O)c3cc(C(=O)N4COCC4(C)C)n(C)c3nc12 26.7%, c1ccc2c3c([nH]c2c1)[C@@H]1[C@H]2CC[C@H]([C@H]4CCCN[C@H]42)N1CC3 10.6% [at 25.6 µM], COc1ccccc1-c1nc(NCc2cnc(C)cn2)c2ccccc2n1 16.4% [at 2.29 µM], CCCCCCCCCCCCCCC[C@@H](O)[C@@H](N)CO -7.66%, NC(=O)OCC(COC(N)=O)c1ccccc1 -4.82%, COc1ccccc1N1CCN(CCN2C(=O)c3ccccc3C(C)(C)C2=O)CC1 20.3%, O=C(O)CSc1cc(C(F)(F)F)nc(-c2ccccn2)n1 -7.48%, COc1ccc(C2N(c3ccccn3)C(=O)C3CCCN32)c(OC)c1 (stereo unspecified) -21.3%, C[N+](C)(C)c1ccc([C@H](N)C(=O)O)cc1 -14.1% [at 11.4 µM], O=C(CNC(=O)Cc1ccccc1)NCC(=O)OCc1ccccc1 (PhAc-Gly-Gly-OBn) 21.8%, c1ccc(C2OCC3(CO2)COC(c2ccccc2)OC3)cc1 (stereo unspecified) -37.5%, CC1(C)O[C@H]2[C@@H](O1)[C@@H](On1nnc3ccc(Cl)cc31)O[C@@H]2[C@@H]1COC(C)(C)O1 -3.36% [at 11.4 µM], O=C(CNC(=O)OCc1ccccc1)NCC(=O)N1CCCC1C(=O)OCc1ccccc1 (stereo not drawn) (Cbz-Gly-Gly-[ξP]-OBn) -3.89%, COc1ccccc1CN1CC[C@@]2(CCCN(C(=O)c3cccn3C)C2)C1 -0.791%, COc1ccc(CNc2ccnc(-c3ccccc3CN(C)C)n2)c(OC)c1 10.2% [at 2.29 µM], COc1cccc(Nc2ncc3nc(CCc4ccccc4)c(=O)n(C4CC4)c3n2)c1 24.2%, N#Cc1cccc(-c2nccc(NCc3ccccc3)n2)c1 -19.1% [at 2.29 µM], O=C(CC1(O)CCCCC1)OC1CCCC1 -26.4% [at 11.4 µM], CC(C)=CCC/C(C)=C/CO/N=C1/C[C@@H](O)[C@@H](O)[C@@H]2[C@@H]3C(=O)N(Cc4ccccc4)C(=O)[C@H]3CC[C@H]12 -1.37% [at 11.4 µM], O=C1c2cccnc2C(O)N1C1CCCCC1 (stereo unspecified) -10.4%, c1ccc(Nc2ncnc3ccc(-c4cccnc4)cc23)cc1 5.26% [at 2.29 µM], NCS(=O)(=O)O -4.35% [at 11.4 µM], Cc1ccc(-n2cnc(=O)c3cccnc32)cc1 -11.7%, O=C1Nc2ccccc2C1=Nc1cccc2ncccc12 17.9% [at 11.4 µM], Cc1ccc2nc(CC(=O)c3ccc4ccccc4c3)c(=O)[nH]c2c1 -7.8% [at 11.4 µM], Cc1cccc(NC(=S)NNC(=O)CCn2cc(C)cn2)c1 -7.75%, CCN[C@@H]1C[C@H](C)S(=O)(=O)c2sc(S(N)(=O)=O)cc21 -6.9% [at 25.6 µM], CCCCCC(=O)N1CC2(CC(c3cccc(NC(=O)c4ccccc4)c3)=NO2)C[C@@H]1C(N)=O (stereo partly specified) 20%, O=C(Cn1cc(C(F)(F)F)ccc1=O)N1CCN(S(=O)(=O)c2ccccc2)CC1 -4.35%, CO[C@H]1C[C@@H]2C[C@H](O)C[C@@H](CC(=O)O[C@@H](/C=C\CC(C)C)C[C@@H]3CC[C@H](C)[C@@H](C1)O3)O2 1.57% [at 11.4 µM], COc1cccc(-c2nccc(NCc3cccnc3)n2)c1 0.577% [at 2.29 µM], CO[C@@H]1COC(=O)C/C=C\[C@@H](C)COC(=O)[C@H](Cc2ccccc2)NC(=O)C/C=C\[C@H]1C -17.6% [at 11.4 µM], Clc1ccccc1-c1ccc2ncnc(NCCN3CCOCC3)c2c1 24.6% [at 2.29 µM], Cc1cnc(CNc2ncncc2-c2cccc(C#N)c2)cn1 -1.84% [at 2.29 µM], COc1ncc2nc(-c3cccs3)c(=O)n(Cc3ccc(F)cc3)c2n1 -20.3%, c1nc(NC2CC2)c2cc(-c3ccoc3)ccc2n1 -5.58% [at 2.29 µM], O=C(O)CC1(C(=O)O)CCCCC1 -2.68% [at 11.4 µM], Cc1cc([N+](=O)[O-])nn1CC(=O)NNC(=S)Nc1ccc(F)cc1 -30%, COc1ccc([C@@H]2Sc3ccccc3N(CCN(C)C)C(=O)[C@@H]2OC(C)=O)cc1 28.5%, COC(=O)CCC(=O)NNC(=O)c1ccc(Br)cc1 -18%, O=C1C2=C(Nc3cc([N+](=O)[O-])ccc3N2)O[C@@H]1c1c[nH]c2ccc(COc3ccccc3)cc12 -16.4% [at 11.4 µM], CC(C)CN1CCCC2(CCN(C(=O)c3cccn3C)CC2)C1 5.73%, CC1=NN(c2ccccc2)C(=O)/C1=C\N1CC(C)OC(C)C1 (stereo unspecified) 5.6%

AC50, active:
O=c1ccn(-c2cccc(C(F)(F)F)c2)nc1-c1ccn(-c2ccccc2F)n1 10 µM, S=C1N[C@H](c2ccccc2)N[C@H](c2ccccc2)S1 2 µM, CCOC(=O)c1nn(-c2ccccc2)c(-c2ccccc2)c1C(=O)c1ccccc1 10 µM, O=C(CNC(=O)/C(=C\c1ccccc1)NC(=O)c1ccc(Br)cc1)OCc1ccccc1 3.55 µM, COCC(C)n1c(C)cc(C(=O)CSc2nnc(Nc3ccccc3F)s2)c1C (stereo unspecified) 11.2 µM, COc1ccc(NC2=NCC(=O)N2Cc2cccs2)cc1 14.1 µM, COc1cccc(Cn2c(=O)c(-c3ccc(Cl)cc3)nc3cnc(N4CCNCC4)nc32)c1 12.6 µM, CCCn1c(C)nc2c(c1=O)c1nc3ccccc3nc1n2CCC1=CCCCC1 5.62 µM, O=C1/C(=C\c2ccccn2)SC(=S)N1Nc1ncc(C(F)(F)F)cc1Cl 5.01 µM, Cc1ccc(S(=O)(=O)N2CCN(Cc3ccccc3C(F)(F)F)CC2)cc1 39.8 µM, O=S(=O)(Nc1ccc(Cc2ccncc2)cc1)c1ccc(Br)cc1 0.0141 µM, COc1ccc(Cc2n[nH]c(=O)c3ccccc23)cc1OC 25.1 µM, Clc1ccc(CSCCc2ccncc2)cc1Cl 0.0794 µM, O=C(CCNC(=O)Cn1cnc2ccccc2c1=O)NCC1COc2ccccc2O1 (stereo unspecified) 10 µM, COc1ccc(CCNc2nc(-c3cccnc3)cs2)cc1OC 2.51 µM, O/N=C/c1cc(Cl)ccc1OCc1cccc2ccccc12 7.08 µM, C=CCn1c(=O)c2c(nc(Br)n2Cc2ccccc2Cl)n(C)c1=O 14.1 µM, Cc1c2cnccc2c(C)c2c1c1ccccc1n2CCOC(=O)c1ccccc1 3.16 µM, CCOC(=O)c1cnn(-c2nc(-c3cccc(F)c3)cs2)c1C(F)(F)F 2.24 µM, COc1ccc(N2C(=O)c3ccccc3NC2c2ccc(OC)c(CSc3ccccn3)c2)cc1 (stereo unspecified) 1.12 µM, Cc1c(C(=O)NC2CCCc3ccccc32)oc2ccc(S(=O)(=O)N3CCOCC3)cc12 (stereo unspecified) 7.08 µM, CCC(C)C1NC(=S)N(C2CCCCC2)C1=O (stereo unspecified) 3.55 µM, O=C(C1CCCN(S(=O)(=O)c2cccc3nsnc23)C1)N1CC=C(c2ccccc2)CC1 (stereo unspecified) 1.41 µM, O=C(c1ccco1)N(CCC(c1ccccc1)c1ccco1)Cc1ccco1 (stereo unspecified) 2.24 µM, Cc1ccc(N=Nc2c(N)[nH]n3c(=O)c4c(nc23)CCCC4)cc1 10 µM, OC1(c2ccc(OC(F)F)cc2)CSC(=Nc2cccnc2)N1C1CC1 (stereo unspecified) 5.01 µM, FC(F)(F)c1nc(-c2ccncc2)ncc1-c1nnnn1-c1ccccc1 2.82 µM

AC50, inactive and 12.6 µM (active):
COc1ccccc1N1CCN(CCCNc2cc(=O)n(C)c(=O)n2C)CC1

AC50, inactive:
COc1ccc(CNC(=O)C2CC(c3ccc(OC)cc3)=NO2)cc1 (stereo unspecified), CC(=O)N1CCC[C@@]2(CCN(c3ccncc3)C2)C1, Cc1ccc(NCC(=O)N/N=C\c2ccc([N+](=O)[O-])o2)cc1, CCNc1ncc2nc(-c3cc(F)cc(F)c3)c(=O)n(Cc3cccs3)c2n1
